These entries were drawn from the full list.
aSyn 5UTR act: Activators via SNCA 5'UTR binding, MLPCN. activity score, % (tested at 7.5 µM), hits read low. alpha-synuclein 5'UTR reporter, activators screen. AID 1814, 2009. 300,000 tested, 7.1% active; in the data active = activity score below about -60%
Hits are given with their value; - = inactive.

SMILES | aSyn 5UTR act
O=C(CSc1ccccc1)Nc1ccc(N2CCOCC2)cc1 | -116
CCCc1cc(C(=O)Nc2cccc(Cl)c2C)no1 | -150.0
COc1ccc(-c2ccc(NC(=O)c3ccc(Br)o3)cc2)nn1 | -110.4
O=C(c1cc2ccccc2o1)c1cccs1 | -134
Cc1cc(C(=O)CN2C(=O)C(=O)N(Cc3ccccc3)C2=O)c(C)n1-c1ccc2c(c1)OCCO2 | -74
CCOc1ccccc1C(=O)Nc1nnc(C(C)C)s1 | -175.7
COCCN1CCN(C(=O)c2cc(COc3cc(C)ccc3C)on2)CC1 | -127.0
Cc1cccc(C)c1Nc1nnc(SCc2nc3ccccc3s2)s1 | -85
O=C(CCS(=O)(=O)c1cccs1)N1CCCC1 | -124
Cc1ccc(C(=O)CNc2ccc(C)c(Cl)c2)cc1 | -68.4
CCOC(=O)c1c(NC(=O)c2cc(C)oc2C)sc(C(=O)Nc2ccc(Cl)cc2)c1C | -102
CCOC(=O)C1(Cc2cccc(Cl)c2)CCCN(C(=O)c2cc(C)on2)C1 (configuration not stated) | -72.1
O=c1nc(/C=C/c2ccc(O)c(O)c2)oc2ccccc12 | -159
CC(C)CC(=O)Nc1ccc(C(=O)Nc2cccc(O)c2)cc1 | -151
CCOC(=O)/C(C#N)=C(C)/C=C1\Sc2ccccc2N1CC | -105.5
FC(F)(F)c1ccc(-c2nnc(-c3cccnc3)o2)cc1 | -88.0
COc1ccc(C(=O)NCc2cc3ccccc3n2C)cc1 | -92
Cc1nc(NC(=O)C2CC3CCCC(C2)C3=O)sc1C (configuration not stated) | -80
Cc1ccc(COc2ccc(/C=N/O)cc2)cc1 | -131
CC(=O)c1cccc(NC(=O)Nc2ccc3c(c2)CCC3)c1 | -91
CCn1c(=O)c(C(=O)Nc2ccccc2C)c(O)c2ccccc21 | -81
CCOC(=O)C1CCCN(C(=O)CCc2nnc(-c3ccc(C(C)=O)s3)o2)C1 (configuration not stated) | -134
Brc1ccc(/C=N/Nc2ccccc2)cc1 | -92
COc1cccc(NC(=O)c2ncc(Cl)c(Cl)c2Cl)c1 | -224
Cc1ccc(-c2nn(-c3ccccc3)cc2C(=O)Nc2ccc(C)c(S(=O)(=O)N3CCOCC3)c2)cc1 | -110
SMILES | aSyn 5UTR act
C=CCc1ccc(OCc2ccc(C(=O)O)o2)c(OC)c1 | -120.7
CN1CCN(C(=O)/C=C/c2c(F)cccc2Cl)CC1 | -67.6
CC1CCCCC1NC(=O)Cn1nnc2ccccc2c1=O (configuration not stated) | -
O=C(COc1ccc(F)cc1)Nc1nccs1 | -90.8
C#CCOc1ccc(C2C3=C(COC3=O)Nc3cc4c(cc32)OCO4)cc1OC (configuration not stated) | -
Fc1cccc2sc(Nc3nc4c(F)cccc4s3)nc12 | -210
CC(C)c1ccc(C(=O)N/N=C/c2cccc(Cl)c2Cl)cc1 | -66
Cc1cccc2c1Sc1ccc(Cl)cc1CC2N1CCNCC1 (configuration not stated) | -
O=C(NC1CCCCC1)c1noc2c1CCCCC2 | -90.2
O=C(CNC(=O)c1ccccc1F)c1ccccc1 | -93.3
Cc1c(C(=O)NNC(=S)Nc2cccc(Cl)c2)nnn1-c1ccccc1 | -69
COc1cccc(Cn2c(-c3nonc3N)nc3ccccc32)c1 | -
O=C(O)CSc1nc2sc3c(c2c(=O)n1Cc1ccccc1)CCCCC3 | -230
CC(C)(C)C(=O)Nc1nc2ccc(S(C)(=O)=O)cc2s1 | -112.1
CCCOc1ccc(CNC(=O)Cc2cccs2)cc1 | -98
Cc1cc(NC(=O)COc2ccccc2C)no1 | -116
CCc1ccc(-c2ccc(C(=O)C(F)(F)F)[nH]2)cc1 | -80
COc1cc(/C=C/C(=O)c2ccc(C)cc2)ccc1OCC#N | -100.3
Nc1c(C(=O)Nc2ccc3c(c2)OCCO3)nnn1Cc1ccccc1Cl | -205.0
CCOc1ccc(-c2cc(C(=O)O)c3ccccc3n2)cc1 | -83
CCOc1ccc(C2CC(c3ccc(CC)cc3)Nc3nc(N)nn32)cc1 (configuration not stated) | -64.7
Cc1ccc(OCCCCn2cnc3ccccc32)c(C)c1 | -88.1
CC1CCC(NC(=O)Cn2c(=O)[nH]c3ccsc3c2=O)CC1 (configuration not stated) | -130.4
COC(=O)c1sc(NC(=O)COc2ccccc2C)nc1C | -90.5
CC(=O)c1cnc(-c2ccccc2Cl)s1 | -82
SMILES | aSyn 5UTR act
CCOC(=O)C1CCN(c2c(Nc3ccc4c(c3)OCCO4)c(=O)c2=O)CC1 | -78
Cc1ccc(NC(=O)/C=C/c2cccs2)c([N+](=O)[O-])c1 | -161
COc1ccc(NC(=O)c2cccc(Oc3ccccc3)c2)cn1 | -108.5
CN1C(=O)/C(=C/C=C2\SCCN2C)N(C)C1=S | -176.6
CC(C)(C)c1cc(NC(=O)c2cccnc2)no1 | -102
CCN(CC)c1cc(C)c2cc(NC(=O)c3ccccc3F)ccc2n1 | -125
O=C(/C=C/c1cccs1)Nc1ccc([N+](=O)[O-])cc1 | -147
COc1ccc(C)c2sc(=NC(=O)c3ccccc3)n(C)c12 | -265.6
O=C(NCCc1ccccc1)c1ccccc1NS(=O)(=O)N1CCCC1 | -88
O=C(Nc1ccc(F)cc1)c1cc2cc(Cl)ccc2[nH]1 | -61.9
N=C1/C(=C/c2ccc(OCc3ccccc3F)cc2)C(=O)N=C2SC(CC(=O)N3CCOCC3)=NN12 | -93
COc1cc(C(=O)Nc2ccc3ccccc3c2)cc(OC)c1OC | -
CC(=O)c1cnc(Nc2cccc(C)c2)s1 | -137
COc1cc(C2CC(=O)Nc3n[nH]c(-c4ccccc4)c32)cc(OC)c1OC (configuration not stated) | -120
C=CCn1c(C)cc(C2=NNC(=NCc3ccccc3)SC2)c1C | -182
CCOC(=O)c1cc2c(C)n(-c3ccc(C)cc3)c(C)c2ccc1=O | -64
CC(C)(C)c1ccc(-c2nnc(NC(=O)c3ccccc3)s2)cc1 | -163
N/C(=N\OC(=O)c1cccnc1)c1ccc(Cl)cc1Cl | -153
O=[N+]([O-])c1cc(C(F)(F)F)ccc1NCCOc1ccccc1 | -124
COCCCC1CCN(C(=O)c2cc(COc3cc(C)ccc3C)on2)CC1 | -179.5
O=C(c1cc(-c2ccc(F)cc2)on1)N1CCOCC1 | -110.6
NN/C(=C\[N+](=O)[O-])Nc1ccccc1 | -69.8
N#C/C(=C\c1ccc(N2CCOCC2)cc1)c1ccccc1 | -132
CS(=O)(=O)N1CCc2cc(C(=O)Nc3ccccc3Cl)ccc21 | -95.6
O=C(NCCCc1ccccc1)c1ccc(F)cc1 | -101.2
SMILES | aSyn 5UTR act
C=CCc1c(C)nc(-c2ccccc2)nc1N/N=C/c1ccncc1 | -95.1
C(=N\n1cnnc1)/c1cccc(OCCOc2ccccc2)c1 | -65
Cn1c(NCc2ccccc2O)nc2ccccc21 | -271.9
CS(=O)(=O)c1ccc2nc(NC(=O)C3COc4ccccc4O3)sc2c1 (configuration not stated) | -97.6
CCOC(=O)c1cccc(N/C=C/C(=O)c2ccc(OC)c(OC)c2)c1 | -130
O=C1/C(=C/N(C(=O)c2ccco2)c2ccc(Cl)cc2)Sc2ccccc21 | -184
Cc1cc(C(=O)CSc2nnnn2C)c(C)n1-c1ccc2c(c1)OCCO2 | -125
C/C(=N/NC(=O)c1ccc(Cl)s1)c1ccc(NC(=O)COc2ccc(Cl)cc2)cc1 | -77.5
CC(C)c1ccccc1NC(=O)COC(=O)CCN1C(=O)/C(=C\C=C\c2ccccc2)SC1=S | -
Cc1ccc(C2/C(=C(/O)c3cnn(-c4ccccc4)c3C)C(=O)C(=O)N2CCCN2CCOCC2)o1 (configuration not stated) | -111
COc1cc(/C=C2/C(=N)N3N=C(CC(=O)N4CCOCC4)SC3=NC2=O)ccc1OCc1ccccc1 | -129
CC(C)CCn1nc(C(=O)Nc2nc3c(s2)CCCC3)c2ccccc2c1=O | -
CC(NC(=O)c1cc(COc2ccccc2)on1)c1nccs1 (configuration not stated) | -169.1
C/C(=N\NC(=O)c1csc(C)c1C)c1ccc(Cl)s1 | -125
C/C(=N/NC(=O)c1ccoc1C)C12CC3CC(CC(C3)C1)C2 | -158
COCCn1c(C)cc(C(=O)COC(=O)c2ccc(Cl)c(S(N)(=O)=O)c2)c1C | -103.3
Cc1ccc2nc(NC(=O)c3ccc(NS(=O)(=O)c4cccs4)cc3)sc2c1 | -129.8

Screens from PubChem BioAssay.
